Source: PubChem
A selection: hits, their analogues and other compounds. The true share with any hit is near 4.4%.
TIM10 inh: growth inhibitors of TIM10 yeast strain; S. cerevisiae TIM10 strain growth, BacTiter-Glo luminescence, 24 h; 330,000 compounds, 1.4% hits; inhibition, % at 10 µM;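 active = inhibition of 40% or more at the single tested concentration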;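 note: wild-type TIM10 isogenic control strain grown at permissive 25 °C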
PfHsp90 yeast 2: reduces growth (ATP signal) of yeast expressing P. falciparum Hsp90. 310,000 compounds, 0.32% hits. inhibition, % at 9.4 µM. S. cerevisiae expressing PfHsp90, BacTiter-Glo ATP, 48 h; yeast lacking PDR1 and PDR3 efflux regulators;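 active = every replicate shows inhibition above about 80%, whatever the replicate mean, limit read from the data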;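 note: 0% = DMSO neutral controls and 100% = 20 µM radicicol positive controls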
tim23-1 inh: tim23-1 yeast growth inhibition; S. cerevisiae tim23-1 growth, BacTiter-Glo luminescence, 24 h; inhibition, % at 20 µM; 330,000 compounds, 1.3% hits;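 active = growth inhibition of the mutant yeast at or above 50%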;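 note: temperature-sensitive mutant grown at 25 °C; plate controls were DMSO-treated mutant yeast for no effect and medium wells lacking yeast for full effect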
Mot1-301 SUMO: blocks SUMOylation pathway, rescuing yeast Mot1-301 growth; S. cerevisiae Mot1-301 growth rescue, ATP luminescence, 38.5C; percent above DMSO median, 100 means doubled; growth rescue, % at 18.8 µM; 320,000 compounds, 1% hits;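 active = every valid replicate shows activation above 250% relative to neutral control wells; inactive = the rest, any valid replicate at or below 250%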;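 note: OY570 slx delta 5 strain wells were the positive control but not used for scaling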
tim10-1 inh: tim10-1 yeast growth inhibition; AID 463190; S. cerevisiae tim10-1 ts strain growth, BacTiter-Glo, 24 h; 330,000 compounds, 2.2% hits; inhibition, % at 20 µM;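 active = inhibition of at least 40%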;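 note: mutant grown at 25 °C; 0% = DMSO wells with yeast and 100% = wells holding no yeast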
tim10 confirm: TIM10 yeast growth inhibition, confirmed | shares compounds with TIM10 inh | S. cerevisiae tim10 strain growth, BacTiter-Glo luminescence, 24 h | inhibition, % at 10 µM | 4,600 compounds, 63% hits;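 active = inhibition of yeast growth at or above a set limit in either of two replicates at 10 µM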;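 note: this counterscreen used the strain with wild-type TIM10; 0% = yeast with DMSO and 100% = medium wells lacking yeast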
* = called active by the depositor; . = no result given.

SMILES	TIM10 inh	PfHsp90 yeast 2	tim23-1 inh	Mot1-301 SUMO	tim10-1 inh	tim10 confirm
C#CCOc1nc(Nc2cccc([N+](=O)[O-])c2)nc(OCC#C)n1	41*	-5	41	256	36	42*
Cc1cc(NCCCN2CCOCC2)n2ncc(-c3ccccc3)c2n1	-22	12	4	159	12	.
O=C(N/N=C/c1cccs1)c1ccc2ccccc2c1	47*	16	44	33	10	27
CO/N=C(\c1nonc1N)N1CCN(c2ccc(Cl)cc2[N+](=O)[O-])CC1	43*	.	36	1	27	31*
COc1ccc(C(=S)N2CCOCC2)cc1OC(=O)c1cccc([N+](=O)[O-])c1	41*	3	25	-1	36	23
CCn1c(Cl)c(C=O)s/c1=N\S(=O)(=O)c1ccccc1	43*	0	27	-26	34	1
COc1ccc(C(=O)COC(=O)C2CCCN2C(=O)C23CC4CC(CC(C4)C2)C3)cc1 (stereo unspecified)	44*	-21	34	-16	29	33*
O=C(NNC(=S)NCc1ccccc1)c1ccc2c(c1)OCO2	-5	-8	7	7	14	.
COc1cc(/C=C/c2cc[n+](C)cc2)ccc1OCC(=O)Nc1ccc(Cl)c(Cl)c1	42*	-2	22	-2	4	16
Cc1ccc(-c2cc([C@H]3[C@@H]4C=CCC[C@@]4(C)C(=O)N3Cc3ccccc3)ccc2F)cc1	13	-1	13	-5	24	.
c1ccc(N2CCN(c3nc(-c4ccccn4)nc4ccccc34)CC2)cc1	40*	-15	-7	-16	15	5
CC(C)C(c1nnnn1C1CCCCC1)N1CCc2ccccc21 (stereo unspecified)	46*	17	-7	.	29	31*
O=c1c(Cc2c(F)cccc2Cl)c(O)ccn1CCCn1ccnc1	0	4	-2	-6	-7	.
O=C(NC1(C(F)(F)F)NC(=O)N(c2ccccc2F)C1=O)c1ccncc1 (stereo unspecified)	1	-7	9	-3	1	.
Cc1ccc(NC(=S)N(CCN2CCOCC2)Cc2ccccc2F)cc1	5	-14	21	7	25	.
O=c1c2cc(F)ccc2sn1-c1ccc(F)cc1	47*	20	37	1	20	57*
COc1c2c(nc3occc13)C(CC=C(C)C)(OC)C(OC(C)=O)CC2 (stereo unspecified)	46*	-6	36	15	35	-17
COC(=O)CNC(=O)CSc1nc2sc(-c3ccccc3)cc2c(=O)n1-c1ccccc1	45*	-8	26	-15	29	38*
Cc1ccc(C2CC2c2n[nH]c(=S)n2-c2ccc(Cl)cc2)cc1 (stereo unspecified)	51*	-3	31	10	27	42*
CN(Cc1ccccc1)C(=O)c1ccc(NC(=O)Cc2cccc(NC(=O)C3CCCN(C(=O)C4CCCCC4)C3)c2)cc1 (stereo unspecified)	1	.	7	25	9	.
CCOC(=O)c1ccc2c(c1)nc(SCc1cn3ccsc3n1)n2CC	44*	-3	35	-2	23	34*
Cc1ccc(NS(=O)(=O)c2cccc(C(=O)N3CCN(C(=O)c4ccco4)CC3)c2)cc1	5	-1	13	-16	-1	.
O/N=C/c1cn(-c2ccccc2)nc1-c1ccccc1	.	-19	.	4	.	.
COc1cc(CN2CCN(C(O)(c3ccccc3)c3ccccc3)CC2)cc(OC)c1OC	6	-11	10	-14	-13	.
Cc1cc(OCc2cccc(S(=O)(=O)N3CCOCC3)c2)ccc1Cl	50*	-2	35	15	19	26
SMILES	TIM10 inh	PfHsp90 yeast 2	tim23-1 inh	Mot1-301 SUMO	tim10-1 inh	tim10 confirm
O=S(=O)(CCNC1CC1)NC1CCCCC1	.	1	.	.	.	.
CC(=O)Nc1cccc(C(=O)/C=C/c2ccc(C)cc2)c1	24	-3	40	60	25	.
C=CC[C@H](CC(=O)OC(C)(C)C)C(=O)OC[C@@H]1CCCN1C(=O)[C@H](CC=C)CC(=O)N[C@H](CO)Cc1ccccc1	11	-10	14	-8	13	.
O=C(O/N=C1/CCCc2occc21)c1ccc(Cl)cc1Cl	44*	-6	14	-5	23	38*
O=C(NCCc1ccccc1)c1ccc(S(=O)(=O)N2CCCC2)cc1	62*	-2	23	-10	19	3
COc1ccc(N2C(=O)C3C4c5ccccc5C(C=Nc5ccc(C)cc5C)(c5ccccc54)C3C2=O)cc1 (stereo unspecified)	53*	-30	46	14	34	45*
NC(=O)c1ccc(NC(=O)c2ccc(CN3CCOCC3)cc2)cc1	43*	-3	7	4	5	-3
COc1ccc2[nH]c3c(c2c1)CCN1C(=O)C(CC(=O)NCCCN(C)C)C[C@H](C(=O)N2CCCCC2)[C@@]31C (stereo partly specified)	-20	5	18	.	1	.
CN1CCN(c2ccccc2/C=C2/C(=O)Nc3ccccc32)CC1	-11	-4	20	3	18	.
COCCNC(=O)c1cc2cc3ccc(OC)cc3nc2o1	28	-6	25	-7	34	.
CN1CCN(S(=O)(=O)c2cccc(C(=O)Nc3nccs3)c2)CC1	-7	16	8	-2	0	.
Cc1ccc(CC(=O)Nc2ncc([N+](=O)[O-])s2)cc1	36	-1	46	-16	30	.
CCN(Cc1ccccc1)S(=O)(=O)c1c(C)[nH]c(C)c1C(=O)N1CCCC1	53*	-2	-4	15	-7	-5
COc1cc(OC)c(C(=O)OCC(=O)Nc2nnc(-c3ccccc3)o2)cc1OC	-12	5	16	-14	21	.
CCOCCCN(C(=O)Cn1nnc(-c2ccc(C)o2)n1)C(C(=O)NCC1CCCO1)c1ccc(F)cc1 (stereo unspecified)	15	-15	17	1	-3	.
Cc1nc2ccc(S(=O)(=O)NC(C(=O)N3CCCC3)C(C)C)cc2s1 (stereo unspecified)	6	-9	1	.	-9	.
CCC(=O)Nc1ccc(C(=O)CN2C(=O)NC3(CCOc4ccccc43)C2=O)cc1 (stereo unspecified)	0	-1	5	-4	-4	.
CCCn1nnnc1COc1ccc(C(N)=O)cc1	7	-1	-4	6	-4	.
Cc1cc(C)cc(NC(=S)N(Cc2cccc(Br)c2)CC2CCC(C(=O)O)CC2)c1 (stereo unspecified)	19	12	29	.	12	.
CC(=O)Nc1ccc(NC(=O)c2nc(S(=O)(=O)Cc3cccc(C)c3)ncc2Cl)cc1	19	-13	24	13	3	.
O=C(NNC(=S)NC1CCCCC1)c1cccc(S(=O)(=O)Nc2ccccc2Cl)c1	41*	-27	21	-6	28	41*
CCn1c(SCC(=O)Nc2ccc(N3CCOCC3)cc2)nnc1-c1ccncc1	-14	2	14	-5	21	.
NC(=S)N/N=C/c1ccc2ccccc2c1	40*	10	30	86	24	28
S=c1[nH]nc(-c2ccc(Cl)cc2Cl)n1Cc1ccccc1	56*	-80	44	177	28	17
